Measured values published in PubChem BioAssay AID743279 (National Center for Advancing Translational Sciences (NCATS), 2014).
Hit rate of the full screen: of about 360,000 compounds, about 17,000 (4.7%) were called active. Inconclusive results (about 5%) are left out. Rule as the data show it: active = activity change below about -50%; inconclusive = mostly about -30% to -49%; inactive = weaker than that. Many of the other results were omitted from the sample, so actives are more common in it than they were.

experiment: qHTS for Inhibitors of Inflammasome Signaling: IL-1-beta AlphaLISA Primary Screen; conditions: THP-1 LPS/ATP IL-1B secretion, 16 h; at 57.5 µM, active compounds read low
In short: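 THP-1 cells pretreated 1 hr with compounds (up to 57.5 uM final), then stimulated with LPS (250 ng/mL final) plus ATP (1.25 mM final); secreted IL-1B measured by AlphaLISA after 16 hr, decreased signal indicating inhibition.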
% is scaled to controls: 0 for no effect and ±100 for the full control effect.

SMILES	activity change
O=C(COC(=O)COc1ccccc1F)Nc1cccc(S(=O)(=O)N2CCCCC2)c1	-4.52% (inactive)
O=C(Nc1ccc2ccccc2c1)Nc1ccc2snnc2c1	-98.9% (active)
C#CCOCCOCCOCCNc1nc(N2CCN(C(=O)CCCCCCCCCCNC(=O)[C@H](CCCCN)n3cc(C)nn3)CC2)nc(N2CCN(C(=O)CCCCCCCCCCNC(=O)[C@H](CO)n3cc(CCCSC)nn3)CC2)n1	-81.7% (active)
C/C(=N/N1CCN(Cc2cccc3ccccc23)CC1)c1cccnc1	0% (inactive)
CC(C)(c1ccccc1)c1ccc(OCCN)cc1	-93.8% (active)
COc1ccc(OCC(O)CN(C)C(=O)C(C)Oc2ccccc2)cc1 (stereo not drawn)	-1.85% (inactive)
CC(C)(C)S(=O)N1Cc2cc(C(=O)NCCCN3CCOCC3)nc(-c3cccc(-c4cc5ccccc5o4)c3)c2[C@H]1CCO (stereo partly drawn)	-27.7% (inactive)
Cc1cccc(C)c1NC(=O)COC(=O)c1ccccc1O	12.4% (inactive)
COc1ccc(-c2nnc(-c3ccc4ccccc4c3)o2)cc1	-20.9% (inactive)
COc1cccc(CC2(CO)CCCN(Cc3ccc(OC(F)F)cc3)C2)c1 (stereo not drawn)	-9.05% (inactive)
Cc1ccc(-n2c(SCC(=O)N3c4ccccc4Sc4ccccc43)nnc2-c2ccncc2)cc1	-10.1% (inactive)
O=C(Nc1ccc(Cl)cc1)Nc1nnc(/C=C/c2ccccc2)s1	11.5% (inactive)
Cn1c(=O)c2c(nc(OCc3cccnc3)n2Cc2ccccc2)n(C)c1=O	-9.43% (inactive)
O=C(c1ccc2c(c1)C(=O)N(c1ccc(Cl)cc1)C2=O)N1CCN(c2ccccn2)CC1	15.8% (inactive)
O=c1c(-c2ccc(Cl)cc2)[n+]([O-])c2ccccc2n1OCc1nc2ccccc2[nH]1	14.2% (inactive)
CCCCc1nc2ccccc2c(NC(=O)CN2CCN(C)CC2)c1CCC	-6.28% (inactive)
CCCCN(C)CCNC(=O)CSCc1ccc(C)cc1	16.4% (inactive)
COc1cccc(OCc2cc(C(=O)N3CCN(C(=O)c4ccco4)CC3)no2)c1	6.56% (inactive)
Cc1nnc(SC(C)C(=O)c2c[nH]c3ccccc23)n1C1CC1 (stereo not drawn)	0% (inactive)
COCCNc1ncnc2c1ncn2[C@H]1CN(Cc2ccc(OC)cc2)C[C@@H](CO)O1	-0.989% (inactive)
Cn1c(=O)c2cc(NC(=O)NCCc3cccs3)ccc2n1Cc1cccc(C(F)(F)F)c1	1.3% (inactive)
O=C(C[n+]1ccc2c(c1)nnn2-c1ccccc1)c1ccc(Cl)cc1	-56.5% (active)
COc1ccc(NC2CCCN(C(=O)c3ccccc3-c3ncc[nH]3)C2)cc1 (stereo not drawn)	20.4% (inactive)
O=C(CN(C(=O)CCC(=O)Nc1nccs1)c1ccc(F)cc1)NCc1ccc2c(c1)OCO2	-10.1% (inactive)
CS(=O)(=O)/C(C#N)=C/c1cccn1S(=O)(=O)c1ccc([N+](=O)[O-])cc1	-25.1% (inactive)
COc1ccc(NC(=O)CSc2nc(C)cs2)cc1	15.6% (inactive)
Cc1cccc(NC(=S)NC23CN4CN(CN(C4)C2)C3)c1	-14.8% (inactive)
OCc1ccc(OCCCOc2cccc3cccnc23)cc1	-1.1% (inactive)
